Assay outcomes: PubChem, several laboratories
Only some compounds are listed: those with a hit (about 12% of all), similar ones and a draw of the others.
Lmaj promast: reduces viability of Leishmania major promastigotes | resazurin fluorescence viability | 200,000 compounds, 9% hits | inhibition, % at 10 µM; in the data active = inhibition above about 50%;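 note: promastigotes grown with compound for 44 hours at 28 °C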
ROMK mod: modulates human ROMK potassium channel activity; B-score at 10 µM; 130,000 compounds, 2% hits; P48048; Tet-inducible ROMK, thallium flux fluorescence; actives lie on both sides;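 active = signal ratio slope over the read window, or its plate-corrected B-score, at least 3 SD from the plate mean, either direction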;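 note: B-score of the F/F0 ratio slope over 7 to 12 s after thallium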
Target sequence (P48048 whole entry, looked up): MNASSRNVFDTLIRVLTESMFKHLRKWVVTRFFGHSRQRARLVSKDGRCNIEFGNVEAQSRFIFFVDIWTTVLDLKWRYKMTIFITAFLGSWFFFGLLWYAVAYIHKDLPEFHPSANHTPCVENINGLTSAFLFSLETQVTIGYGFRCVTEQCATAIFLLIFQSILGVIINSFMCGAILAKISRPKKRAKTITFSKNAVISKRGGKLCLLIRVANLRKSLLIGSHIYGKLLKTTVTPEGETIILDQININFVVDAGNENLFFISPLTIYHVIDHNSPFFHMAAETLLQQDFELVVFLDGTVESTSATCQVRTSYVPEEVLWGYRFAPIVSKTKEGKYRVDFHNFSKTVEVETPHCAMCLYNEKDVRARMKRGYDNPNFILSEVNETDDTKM
WT yeast gro inh: growth inhibition of WT yeast, mitochondrial fusion screen | inhibition, % at 10 µM | mitochondrial fusion phenotypic screen, WT strain | 190,000 compounds, 2.1% hits; in the data active = inhibition above about 58%; tested in S. cerevisiae
INS promoter inh: TRM-6 insulin promoter activity inhibition. TRM-6 cells (human fetal islet line), insulin promoter-eGFP reporter, imaging; reporter expression induced with tamoxifen. inhibition, % at 2 µM. 130,000 compounds, 0.9% hits;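 active = inhibition above the mean plus 3 SD, with well images judged a real hit on visual review, cut at about 60% in these data, passing the limit was not always enough; inconclusive = inhibition over the cutoff but images rejected on review; inactive = inhibition not above the cutoff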
Ins promoter up: MIN6 insulin promoter up-regulation | MIN6 insulin promoter-GFP reporter, high-content imaging; stronger effect = higher value | z-score at 5 µM | 190,000 compounds, 0.3% hits;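 active = z-score above 3 at 5 µM with at least 500 cells counted in the well; inconclusive = wells under 500 cells, flagged as cytotoxic or low count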
KCC2 mod: modulates chloride dependent transport by human KCC2. 190,000 compounds, 2.2% hits. B-score of Tl+ flux slope (higher = more flux/activation; lower = inhibition) at 10 µM. KCC2 cells, thallium flux FluoZin-2 fluorescence. AID 1456;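 active = thallium flux slope and its plate-corrected score both differing from the plate sample mean at a set confidence after two filtering rounds, in either direction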;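 note: slope of fluorescence scaled to starting intensity during 10 to 20 s after thallium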
* marks the source's active call; other numbers are inactive results; ? = inconclusive; / = no result given.

SMILES	Lmaj promast	ROMK mod	WT yeast gro inh	INS promoter inh	Ins promoter up	KCC2 mod
COc1ccc2c(C)nc(Nc3nc(C)cc(=O)[nH]3)nc2c1	100*	/	/	25	/	-0.25
Cc1ccccc1OCC(=O)NN1CCN(C)CC1	-2	/	-25	/	-0.15	-0.13
COc1ccc(-c2nnc(NC(=O)c3ccc(S(=O)(=O)N4COCC4(C)C)cc3)o2)cc1	99*	/	4	/	-0.58	8.2*
Cc1cc(C)c(OCC(=O)Nc2ccc(NC(=O)c3ccco3)cc2)c([N+](=O)[O-])c1	1	0.14	-6	64*	-0.06	-1.1
N/C(=N\S(=O)(=O)c1cc(C(F)(F)F)cc(C(F)(F)F)c1)c1ccc(Cl)cc1	/	/	/	/	-0.59	0.31
Cc1ccc(C(=O)Nc2cccc(C(F)(F)F)c2)cc1NC(=O)c1cnnc2ccccc12	/	/	/	/	1	-1.8
CCNC(=S)NNC(=O)c1ccccc1Cl	51*	0.91	19	41	-0.47	-1.1
O=C(O)c1cccc2cccnc12	-3	0.29	-15	13	-0.49	0.65
CN(C(=O)CSc1nnc(-c2ccc(F)cc2)c2ccccc12)C1CCS(=O)(=O)C1 (stereo not drawn)	23	-1.6	6	/	-0.7	1.3
CC(COc1ccccc1)N1CCC(CO)(CCc2ccccc2)CC1 (stereo not drawn)	97*	/	4	/	-0.44	0.47
FC(F)(F)c1cccc(OCCN2CCN(Cc3ccccc3)CC2)c1	76*	-1.8	37	-44	-0.31	-0.35
COCCn1c(-c2ccccc2)nc2oc3cc(OC)ccc3c(=O)c2c1=O	22	/	-7	56	/	0.31
COc1ccccc1N1CCN(C2CCN(S(=O)(=O)c3ccc4ccccc4c3)CC2)CC1	55*	/	21	-18	-1	-0.16
Cc1ccsc1C1NC(=O)c2c(sc3c2CCCC3)N1 (stereo not drawn)	-2	-0.44	0	-19	/	1.6
Cc1csc(NC(=O)C2CCCN(S(=O)(=O)c3ccc(Br)s3)C2)n1 (stereo not drawn)	61*	-0.33	20	7	1.1	0.82
O=C(NC1CCCCC1)C(c1ccccc1)N1CCCC1 (stereo not drawn)	-5	/	3	/	-0.13	-0.061
Cc1cc(C)cc(OCCCCCNCCO)c1	52*	/	3	16	-0.12	0.011
CCOC(=O)N1CCN(CC(O)COc2ccccc2C(C)CC)CC1 (stereo not drawn)	91*	/	-5	-95	-0.11	0.53
COC(=O)CC1(C(=O)OC)Oc2ccc(Br)cc2C(=O)N1c1cccc(Cl)c1Cl (stereo not drawn)	/	/	/	/	-0.32	-0.67
FC(F)(F)c1cccc(Cc2noc(CN3CCC(c4ccncc4)CC3)n2)c1	98*	-2.2	29	/	0.13	-0.52
COc1ccc(C(C(=O)NC2CCCC2)N(C(=O)c2ccoc2C)c2ccc(C)c(C)c2)cc1 (stereo not drawn)	75*	0.014	49	/	-1.7	-1.4
COc1ccc(C(=O)N2CCN(c3nc4cc(C)ccc4cc3C#N)CC2)c(OC)c1	63*	/	19	-10	-2.5	1
CCOc1ccc2c(C)nc(NC3=NC(C)(C)C=C(C)N3)nc2c1	101*	-1.9	0	-347	-2.4	-0.25
COc1ccc(S(=O)(=O)N2CCCC(C(=O)Nc3cccc(C(C)=O)c3)C2)cc1 (stereo not drawn)	58*	/	-12	6	0.49	/
C/C(=N\NC(=O)c1ccc(OC2OCCOC2Oc2ccc(C(=O)N/N=C(\C)c3ccncc3)cc2)cc1)c1ccncc1 (stereo not drawn)	/	/	/	/	0.93	1.1
SMILES	Lmaj promast	ROMK mod	WT yeast gro inh	INS promoter inh	Ins promoter up	KCC2 mod
CC(=O)Nc1cccc(NC(=O)CSc2nnnn2Cc2ccccc2)c1	-1	/	75*	/	0.37	-1.4
Cc1ccc(CNC(=O)C2CC(c3ccccc3C(F)(F)F)=NO2)cc1 (stereo not drawn)	/	/	/	/	-0.55	-2
O=C(COc1ccc(S(=O)(=O)NC2CCCCC2)cc1Cl)Nc1ccc2c(c1)OCO2	8	0.58	1	-46	/	/
C=CCOC(=O)C1=C(C)NC(=S)NC1c1cccs1 (stereo not drawn)	10	0.27	-13	/	0.7	-0.23
Fc1ccc(CNC(=S)NC2CCCCCC2)cc1	17	-0.66	71*	26	-0.08	-1.4
C(=N\Nc1nc2ccccc2[nH]1)/c1c[nH]c2ccccc12	99*	/	-5	34	-1.7	-0.45
CCOc1cccc(CNc2ccc(O)cc2)c1OCc1ccc(Cl)cc1Cl	100*	1.6	66*	-91	-0.28	-0.88
COc1ccc(OCC(O)CN2CCCCC2)cc1 (stereo not drawn)	8	/	2	/	1.1	0.76
N#CC1=C(O)C(c2ccccc2)n2c1nc(=O)c1ccccc12 (stereo not drawn)	-7	/	-5	-12	1.4	/
COc1ccc(C(=O)N2CCN(C(C)=O)CC2)cc1S(=O)(=O)N1CCOCC1	18	0.44	-3	45	-0.67	0.41
CC(C)c1ccccc1NS(C)(=O)=O	-5	/	-10	/	-0.17	/
Fc1cccc2sc(Nc3nnc(-c4ccco4)o3)nc12	-3	5.1*	14	30	0.25	33*
OC(CNCc1ccccc1)COCc1ccc(Cl)cc1 (stereo not drawn)	84*	-1.9	9	-50	/	1.1
CC(C)(C)c1ccc(OCC(=O)NCc2ccco2)c(Br)c1	48	/	1	33	-0.27	/
Cc1ccccc1-c1nn(-c2ccc(F)cc2F)cc1CNCCN(C)C	74*	-2	7	/	0.53	-0.44
COc1ccc(OCCCC(=O)Nc2nc(-c3ccccn3)cs2)cc1	100*	0.95	54	-11	-0.15	0.23
CC1CCN(CCc2nc3cc(NS(=O)(=O)c4ccccc4)ccc3n2C)CC1	20	-2.4	-5	/	-1.2	0.42
O=C(CSc1nc2cc([N+](=O)[O-])ccc2n1-c1ccccc1)NCc1ccc2c(c1)OCO2	-4	/	6	/	-0.2	1
Cc1cc(NC(=O)c2ccccc2)sc1C	-2	-0.32	20	-16	0.7	/
CN1Cc2cc(C(=O)c3cc(Cl)cc(CSc4ncccn4)c3O)cnc2NC1=O	12	/	-6	/	-1.4	0.15
CCOc1cc(N2CCOCC2)c(OCC)cc1NC(=O)CN1CCCC(C)C1 (stereo not drawn)	28	0.92	-12	27	-0.83	-1.8
O=C(c1ccccc1)c1cccc(NC(=O)c2ccco2)c1	97*	/	8	25	0.25	-0.87
NC[C@@H]1O[C@H](O[C@H]2[C@@H](O)[C@H](O[C@@H]3[C@@H](O)[C@H](N)C[C@H](N)[C@H]3O[C@H]3O[C@H](CO)[C@@H](O)[C@H](O)[C@H]3N)O[C@@H]2CO)[C@H](N)[C@@H](O)[C@@H]1O	/	/	0	/	-0.07	0.31
CC(=O)NCCc1nc2ccccc2n1CCOc1ccccc1C	/	-2.7	/	/	-0.61	-1
O=C(NC(=S)NNC(=O)c1cnccn1)c1ccc(F)cc1	100*	0.54	-4	64	-0.15	2.4
